{
  "source": "PubChem BioAssay AID588697",
  "about": "(Southern Research Specialized Biocontainment Screening …, 2011)",
  "tested_on": "M18 aspartyl aminopeptidase (Plasmodium falciparum 3D7)",
  "assay": "PfM18AAP inhibitors, dose response, counter-screen for PfM17LAP inhibitor project, biochemical, QFRET fluorogenic substrate (AID 588697)",
  "note": "Inconclusive results are not listed. Active and inactive are the calls of the source.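 The calls were made as follows: active = inhibition of at least 30% at any tested concentration; inactive = the rest, inconclusive results apart.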",
  "data": [
    {"smiles": "Cc1cc(SCC(=O)Nc2ccccc2C(=O)O)nc2ccccc12", "values": [
      {"measurement": "outcome", "result": "inactive"}
    ]},
    {"smiles": "O=C(O)c1ccccc1C(=O)Nc1nc2c(s1)CCCC2", "values": [
      {"measurement": "outcome", "result": "inactive"}
    ]},
    {"smiles": "CC(C)C[C@H](N)C(=O)NO", "values": [
      {"measurement": "outcome", "result": "inactive"}
    ]},
    {"smiles": "COC(=O)c1ccccc1NC(=O)c1cc2cc3ccc(C)cc3nc2s1", "values": [
      {"measurement": "outcome", "result": "inactive"}
    ]},
    {"smiles": "COC(=O)c1cc(OC)c(OC)cc1NC(=O)c1sc2nc(C)ccc2c1N", "values": [
      {"measurement": "outcome", "result": "inactive"}
    ]},
    {"smiles": "O=C(CSc1nccc(=O)[nH]1)Nc1ccc(Oc2ccccc2)cc1", "values": [
      {"measurement": "outcome", "result": "inactive"}
    ]},
    {"smiles": "N[C@@H](Cc1c[nH]c2ccccc12)C(=O)NO", "values": [
      {"measurement": "outcome", "result": "inactive"}
    ]},
    {"smiles": "COC(=O)c1c(NC(=O)C2CC=CCC2C(=O)O)sc(C)c1-c1ccc(C)cc1", "note": "(stereo not drawn)", "values": [
      {"measurement": "outcome", "result": "inactive"}
    ]},
    {"smiles": "COc1ccc(-c2nnc(NC(=O)C3CC(C)=C(C)CC3C(=O)O)s2)cc1", "note": "(stereo not drawn)", "values": [
      {"measurement": "outcome", "result": "inactive"}
    ]},
    {"smiles": "COC(=O)c1c(NC(=O)C2CCCCC2C(=O)O)sc2c1CCC(c1ccccc1)C2", "note": "(stereo not drawn)", "values": [
      {"measurement": "outcome", "result": "inactive"}
    ]},
    {"smiles": "CC1=C(C)CC(C(=O)Nc2ccc(Oc3ccc(Cl)cc3)cc2)C(C(=O)O)C1", "note": "(stereo not drawn)", "values": [
      {"measurement": "outcome", "result": "inactive"}
    ]},
    {"smiles": "O=C(Nc1ccc(Cl)cc1)Nc1ccccc1C(=O)O", "values": [
      {"measurement": "outcome", "result": "inactive"}
    ]},
    {"smiles": "Cc1ccc(NC(=O)CSc2nc(O)cc(=O)n2Cc2ccccc2)cc1", "values": [
      {"measurement": "outcome", "result": "inactive"}
    ]},
    {"smiles": "CCC(C)(C)C1CCc2c(sc(NC(=O)C3CC(C)=C(C)CC3C(=O)O)c2C(=O)OC)C1", "note": "(stereo not drawn)", "values": [
      {"measurement": "outcome", "result": "inactive"}
    ]},
    {"smiles": "O=C(CSc1nc(O)cc(=O)[nH]1)Nc1ccccc1", "values": [
      {"measurement": "outcome", "result": "inactive"}
    ]},
    {"smiles": "O=C1OCCC1Sc1nnc(NC2CCCCC2)s1", "note": "(stereo not drawn)", "values": [
      {"measurement": "outcome", "result": "inactive"}
    ]},
    {"smiles": "Cc1cc(=O)[nH]c(SCC(=O)Nc2ccccc2)n1", "values": [
      {"measurement": "outcome", "result": "inactive"}
    ]},
    {"smiles": "O=C(Cc1cccc2ccccc12)NO", "values": [
      {"measurement": "outcome", "result": "inactive"}
    ]},
    {"smiles": "COc1cc(NC(=O)c2ccc(-c3ccccc3)cc2)c(C(=O)O)cc1OC", "values": [
      {"measurement": "outcome", "result": "inactive"}
    ]},
    {"smiles": "COC(=O)c1ccccc1NC(=O)c1ccc2c(Cl)c3c(nc2c1)CCC3", "values": [
      {"measurement": "outcome", "result": "inactive"}
    ]},
    {"smiles": "O=C(CSc1ccccc1)Nc1cccc2c1C(=O)NC2=O", "values": [
      {"measurement": "outcome", "result": "inactive"}
    ]},
    {"smiles": "CCn1c2ccccc2c2cc(NC(=O)CSc3nc(C)cc(=O)[nH]3)ccc21", "values": [
      {"measurement": "outcome", "result": "inactive"}
    ]},
    {"smiles": "CC1=C(C)CC(C(=O)Nc2nc(-c3cc(C)ccc3C)c(C)s2)C(C(=O)O)C1", "note": "(stereo not drawn)", "values": [
      {"measurement": "outcome", "result": "inactive"}
    ]},
    {"smiles": "COc1cc(NC(=O)CSc2ccccc2)c(C(=O)O)cc1OC", "values": [
      {"measurement": "outcome", "result": "inactive"}
    ]},
    {"smiles": "CC1CCc2sc(C(=O)Nc3cccc4c3C(=O)NC4)cc2C1", "note": "(stereo not drawn)", "values": [
      {"measurement": "outcome", "result": "inactive"}
    ]},
    {"smiles": "NC(N)=NCCC[C@H](N)C(=O)NO", "values": [
      {"measurement": "outcome", "result": "inactive"}
    ]},
    {"smiles": "COC(=O)c1c(NC(=O)c2ccccc2C(=O)O)sc2c1CCCC2", "values": [
      {"measurement": "outcome", "result": "inactive"}
    ]},
    {"smiles": "O=C(CSc1nccc(=O)[nH]1)Nc1ccc(N2CCOCC2)cc1", "values": [
      {"measurement": "outcome", "result": "inactive"}
    ]}
  ]
}
